# In article PMC7862700, “An all-to-all approach to the identification of sequence-specific readers for epigenetic DNA modifications on cytosine”:
# Key:
# Experiment in all cases: DAPPL (digital affinity profiling via proximity ligation, sequencing); 10 mM Tris-HCl pH 7.5, 50 mM NaCl, 1 mM DTT, 4% glycerol, room temperature, 30 min; GST-TFs on glutathione beads, 16-mer random dsDNA library, 0.1% formaldehyde crosslink after washing; high values mean tight binding
# FLI1 = molecular target: T1, FLI1 (Homo sapiens, UniProt Q01543 1-452); conditions: protein: recombinant; tags: N-terminal GST; dsDNA, one strand shown
# T1 sequence: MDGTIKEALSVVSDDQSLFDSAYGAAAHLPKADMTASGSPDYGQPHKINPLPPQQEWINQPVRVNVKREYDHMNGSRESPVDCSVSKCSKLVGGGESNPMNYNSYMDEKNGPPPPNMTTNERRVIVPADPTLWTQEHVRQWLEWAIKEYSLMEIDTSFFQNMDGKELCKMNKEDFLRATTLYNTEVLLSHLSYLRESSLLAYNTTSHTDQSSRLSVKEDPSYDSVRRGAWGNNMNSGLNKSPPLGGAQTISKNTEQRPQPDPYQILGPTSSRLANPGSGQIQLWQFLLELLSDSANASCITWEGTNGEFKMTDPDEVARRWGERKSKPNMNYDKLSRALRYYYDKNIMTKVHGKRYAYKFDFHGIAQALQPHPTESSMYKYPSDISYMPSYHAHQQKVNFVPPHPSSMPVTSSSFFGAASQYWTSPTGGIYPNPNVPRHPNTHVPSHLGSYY
# Outline: (§1)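 Yeast served to express human transcription factors as GST fusions, which were then captured on glutathione beads and labelled with DNA barcodes. Pooled with a tag-only sample, they were incubated with 200 nmole of a 16-mer random double-stranded DNA library for 30 min at room temperature in Tris/NaCl/DTT/glycerol buffer, washed, crosslinked with 0.1% formaldehyde, ligated by proximity, amplified by PCR and sequenced. Dividing each hexamer's read frequency for a factor by its frequency for the tag-only sample gives the binding signal.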
# ELK1 = molecular target: T2, ELK1 (Homo sapiens, UniProt P19419 1-428); conditions: protein: recombinant; tags: N-terminal GST; dsDNA, one strand shown
# T2 sequence: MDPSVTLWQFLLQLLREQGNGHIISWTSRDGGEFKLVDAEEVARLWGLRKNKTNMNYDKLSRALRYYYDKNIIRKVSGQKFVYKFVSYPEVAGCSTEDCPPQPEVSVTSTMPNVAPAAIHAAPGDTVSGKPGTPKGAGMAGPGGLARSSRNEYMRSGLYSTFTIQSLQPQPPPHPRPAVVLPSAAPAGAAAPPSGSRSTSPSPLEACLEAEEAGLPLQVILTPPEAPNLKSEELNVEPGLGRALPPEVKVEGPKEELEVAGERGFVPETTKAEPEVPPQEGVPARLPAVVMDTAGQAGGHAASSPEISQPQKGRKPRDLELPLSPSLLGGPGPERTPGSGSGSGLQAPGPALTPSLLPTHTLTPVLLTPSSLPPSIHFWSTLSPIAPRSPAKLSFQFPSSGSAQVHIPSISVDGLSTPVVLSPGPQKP
# Outline: as §1
# GABPA = molecular target: T3, GABPA (Homo sapiens, UniProt Q06546 1-454); conditions: protein: recombinant; tags: N-terminal GST; dsDNA, one strand shown
# T3 sequence: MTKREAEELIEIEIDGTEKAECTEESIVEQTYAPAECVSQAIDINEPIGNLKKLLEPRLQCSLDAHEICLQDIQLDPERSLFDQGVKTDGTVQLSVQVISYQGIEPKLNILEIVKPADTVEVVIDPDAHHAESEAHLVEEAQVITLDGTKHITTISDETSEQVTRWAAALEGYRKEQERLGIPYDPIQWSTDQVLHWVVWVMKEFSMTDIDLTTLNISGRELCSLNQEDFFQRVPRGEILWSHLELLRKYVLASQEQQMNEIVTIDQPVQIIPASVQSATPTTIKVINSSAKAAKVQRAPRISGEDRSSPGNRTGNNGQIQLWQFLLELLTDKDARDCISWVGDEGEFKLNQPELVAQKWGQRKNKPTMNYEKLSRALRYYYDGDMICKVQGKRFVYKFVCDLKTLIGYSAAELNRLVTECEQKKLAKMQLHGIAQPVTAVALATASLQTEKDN
# Outline: as §1
# ERG = molecular target: T4, ERG (Homo sapiens, UniProt P11308 1-479); conditions: protein: recombinant; tags: N-terminal GST; dsDNA, one strand shown
# T4 sequence: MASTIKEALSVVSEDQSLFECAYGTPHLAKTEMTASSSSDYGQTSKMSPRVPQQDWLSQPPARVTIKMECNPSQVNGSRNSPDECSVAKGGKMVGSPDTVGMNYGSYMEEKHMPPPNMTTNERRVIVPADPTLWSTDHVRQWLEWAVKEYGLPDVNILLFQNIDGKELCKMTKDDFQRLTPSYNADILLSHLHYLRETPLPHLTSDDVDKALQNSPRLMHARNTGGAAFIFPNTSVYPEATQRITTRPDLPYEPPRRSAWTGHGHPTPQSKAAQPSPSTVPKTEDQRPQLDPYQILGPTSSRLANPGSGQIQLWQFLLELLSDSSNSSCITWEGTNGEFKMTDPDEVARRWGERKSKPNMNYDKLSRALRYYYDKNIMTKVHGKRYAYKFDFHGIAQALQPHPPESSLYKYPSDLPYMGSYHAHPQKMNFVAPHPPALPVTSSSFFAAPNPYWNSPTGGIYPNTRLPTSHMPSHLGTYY
# Outline: as §1
# ELF1 = ELF1 (Homo sapiens, UniProt P32519 1-619); conditions: protein: recombinant; tags: N-terminal GST; dsDNA, one strand shown
# ELF1, sequence (P32519 whole entry): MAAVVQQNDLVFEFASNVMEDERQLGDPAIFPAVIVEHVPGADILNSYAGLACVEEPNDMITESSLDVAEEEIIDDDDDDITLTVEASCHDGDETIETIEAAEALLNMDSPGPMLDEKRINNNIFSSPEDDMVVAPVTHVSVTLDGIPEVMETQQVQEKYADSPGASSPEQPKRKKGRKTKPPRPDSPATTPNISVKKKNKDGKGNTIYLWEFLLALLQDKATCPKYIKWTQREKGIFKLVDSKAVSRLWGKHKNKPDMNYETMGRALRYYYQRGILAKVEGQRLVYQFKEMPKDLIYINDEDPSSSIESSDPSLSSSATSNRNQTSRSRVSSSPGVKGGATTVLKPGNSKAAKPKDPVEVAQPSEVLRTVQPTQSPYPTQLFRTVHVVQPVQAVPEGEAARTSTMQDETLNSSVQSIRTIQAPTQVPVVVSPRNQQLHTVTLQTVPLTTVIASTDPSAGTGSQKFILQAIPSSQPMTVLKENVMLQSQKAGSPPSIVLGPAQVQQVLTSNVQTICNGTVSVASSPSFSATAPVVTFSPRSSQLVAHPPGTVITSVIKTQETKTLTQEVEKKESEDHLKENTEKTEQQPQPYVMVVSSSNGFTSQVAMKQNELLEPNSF
# Outline: as §1
# EHF = molecular target: T5, EHF (Homo sapiens, UniProt Q9NZC4 1-300); conditions: protein: recombinant; tags: N-terminal GST; dsDNA, one strand shown
# T5 sequence: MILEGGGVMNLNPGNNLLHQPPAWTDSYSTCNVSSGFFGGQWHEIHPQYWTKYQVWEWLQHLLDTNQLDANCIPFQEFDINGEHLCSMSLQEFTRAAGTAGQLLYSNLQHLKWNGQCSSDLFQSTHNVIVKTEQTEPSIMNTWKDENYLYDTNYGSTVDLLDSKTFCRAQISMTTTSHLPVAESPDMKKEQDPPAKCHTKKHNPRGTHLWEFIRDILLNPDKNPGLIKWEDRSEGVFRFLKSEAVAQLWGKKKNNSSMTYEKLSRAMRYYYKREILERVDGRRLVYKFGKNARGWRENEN
# Outline: as §1
# SPI1 = SPI1 (Homo sapiens, UniProt P17947 1-270); conditions: protein: recombinant; tags: N-terminal GST; dsDNA, one strand shown
# Outline: as §1
# SPIB = SPIB (Homo sapiens, UniProt Q01892 1-262); conditions: protein: recombinant; tags: N-terminal GST; dsDNA, one strand shown
# SPIB, sequence (Q01892 whole entry): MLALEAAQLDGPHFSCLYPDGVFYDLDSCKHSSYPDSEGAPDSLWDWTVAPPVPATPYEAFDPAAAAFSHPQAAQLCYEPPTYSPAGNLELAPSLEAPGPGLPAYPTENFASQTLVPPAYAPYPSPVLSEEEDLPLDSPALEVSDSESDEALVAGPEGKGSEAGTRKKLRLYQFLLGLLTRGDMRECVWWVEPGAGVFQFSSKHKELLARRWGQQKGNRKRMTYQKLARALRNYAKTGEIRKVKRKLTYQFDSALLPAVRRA
# Outline: as §1
# ELK3 = molecular target: T6, ELK3 (Homo sapiens, UniProt P41970 1-407); conditions: protein: recombinant; tags: N-terminal GST; dsDNA, one strand shown
# T6 sequence: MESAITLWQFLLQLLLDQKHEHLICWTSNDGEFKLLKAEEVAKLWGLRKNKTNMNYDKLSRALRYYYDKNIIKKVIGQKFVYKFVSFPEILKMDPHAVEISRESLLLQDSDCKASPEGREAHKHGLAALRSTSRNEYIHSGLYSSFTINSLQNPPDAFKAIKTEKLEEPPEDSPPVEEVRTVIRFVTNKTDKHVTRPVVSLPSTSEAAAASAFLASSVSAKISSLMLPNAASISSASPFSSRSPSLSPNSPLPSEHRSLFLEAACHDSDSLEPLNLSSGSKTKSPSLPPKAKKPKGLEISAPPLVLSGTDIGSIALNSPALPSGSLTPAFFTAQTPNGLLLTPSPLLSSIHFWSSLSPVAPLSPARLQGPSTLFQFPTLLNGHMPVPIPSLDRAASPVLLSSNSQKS
# Outline: as §1
# FEV = molecular target: T7, FEV (Homo sapiens, UniProt Q99581 1-238); conditions: protein: recombinant; tags: N-terminal GST; dsDNA, one strand shown
# T7 sequence: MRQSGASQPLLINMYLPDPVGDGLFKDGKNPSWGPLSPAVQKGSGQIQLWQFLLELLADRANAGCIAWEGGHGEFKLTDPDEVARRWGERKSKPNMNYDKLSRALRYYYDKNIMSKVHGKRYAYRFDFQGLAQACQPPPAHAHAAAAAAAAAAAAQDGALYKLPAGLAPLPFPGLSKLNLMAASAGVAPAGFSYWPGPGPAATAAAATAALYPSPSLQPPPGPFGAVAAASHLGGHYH
# Outline: as §1
# ETV5 = ETV5 (Homo sapiens, UniProt P41161 1-510); conditions: protein: recombinant; tags: N-terminal GST; dsDNA, one strand shown
# ETV5, sequence (P41161 whole entry): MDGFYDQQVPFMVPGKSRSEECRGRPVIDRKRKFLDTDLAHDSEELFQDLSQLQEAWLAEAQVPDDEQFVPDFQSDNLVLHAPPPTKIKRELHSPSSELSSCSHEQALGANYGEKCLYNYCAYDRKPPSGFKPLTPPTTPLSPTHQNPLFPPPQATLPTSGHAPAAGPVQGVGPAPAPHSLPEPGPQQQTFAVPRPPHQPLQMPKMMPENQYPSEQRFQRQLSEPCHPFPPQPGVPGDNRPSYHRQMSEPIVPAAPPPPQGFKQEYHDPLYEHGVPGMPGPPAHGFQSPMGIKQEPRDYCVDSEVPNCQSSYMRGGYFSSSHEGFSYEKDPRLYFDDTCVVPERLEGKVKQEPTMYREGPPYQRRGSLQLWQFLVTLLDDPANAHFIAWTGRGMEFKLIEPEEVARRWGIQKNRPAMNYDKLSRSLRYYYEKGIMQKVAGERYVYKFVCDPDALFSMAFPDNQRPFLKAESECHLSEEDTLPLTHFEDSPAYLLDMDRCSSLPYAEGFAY
# Outline: as §1
# HSF1 = HSF1 (Homo sapiens, UniProt Q00613 1-529); conditions: protein: recombinant; tags: N-terminal GST; chain copies: 3; dsDNA, one strand shown
# HSF1, sequence (Q00613 whole entry): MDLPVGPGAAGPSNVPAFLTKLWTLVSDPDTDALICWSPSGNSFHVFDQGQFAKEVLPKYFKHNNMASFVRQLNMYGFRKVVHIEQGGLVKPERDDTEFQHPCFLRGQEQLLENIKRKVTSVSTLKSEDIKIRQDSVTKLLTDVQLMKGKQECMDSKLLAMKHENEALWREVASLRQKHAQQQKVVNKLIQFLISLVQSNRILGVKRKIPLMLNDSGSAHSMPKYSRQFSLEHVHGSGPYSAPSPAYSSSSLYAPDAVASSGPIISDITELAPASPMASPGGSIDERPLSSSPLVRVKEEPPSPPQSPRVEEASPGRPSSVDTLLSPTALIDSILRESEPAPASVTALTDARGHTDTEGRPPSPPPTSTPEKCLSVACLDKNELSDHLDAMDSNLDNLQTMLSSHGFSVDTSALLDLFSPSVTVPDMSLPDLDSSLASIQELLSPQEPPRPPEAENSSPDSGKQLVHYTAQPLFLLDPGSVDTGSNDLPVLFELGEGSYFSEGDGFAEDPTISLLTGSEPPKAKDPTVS
# Outline: as §1
# SPIC = molecular target: T8, SPIC (Homo sapiens, UniProt Q8N5J4 1-248); conditions: protein: recombinant; tags: N-terminal GST; dsDNA, one strand shown
# T8 sequence: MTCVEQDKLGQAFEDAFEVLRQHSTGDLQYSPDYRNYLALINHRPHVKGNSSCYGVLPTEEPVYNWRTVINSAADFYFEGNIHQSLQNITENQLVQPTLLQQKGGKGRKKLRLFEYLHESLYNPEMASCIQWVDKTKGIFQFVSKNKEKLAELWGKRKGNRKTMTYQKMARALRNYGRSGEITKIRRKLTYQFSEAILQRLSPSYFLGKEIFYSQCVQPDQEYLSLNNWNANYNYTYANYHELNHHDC
# Outline: as §1
# ELF4 = ELF4 (Homo sapiens, UniProt Q99607 1-663); conditions: protein: recombinant; tags: N-terminal GST; dsDNA, one strand shown
# ELF4, sequence (Q99607 whole entry): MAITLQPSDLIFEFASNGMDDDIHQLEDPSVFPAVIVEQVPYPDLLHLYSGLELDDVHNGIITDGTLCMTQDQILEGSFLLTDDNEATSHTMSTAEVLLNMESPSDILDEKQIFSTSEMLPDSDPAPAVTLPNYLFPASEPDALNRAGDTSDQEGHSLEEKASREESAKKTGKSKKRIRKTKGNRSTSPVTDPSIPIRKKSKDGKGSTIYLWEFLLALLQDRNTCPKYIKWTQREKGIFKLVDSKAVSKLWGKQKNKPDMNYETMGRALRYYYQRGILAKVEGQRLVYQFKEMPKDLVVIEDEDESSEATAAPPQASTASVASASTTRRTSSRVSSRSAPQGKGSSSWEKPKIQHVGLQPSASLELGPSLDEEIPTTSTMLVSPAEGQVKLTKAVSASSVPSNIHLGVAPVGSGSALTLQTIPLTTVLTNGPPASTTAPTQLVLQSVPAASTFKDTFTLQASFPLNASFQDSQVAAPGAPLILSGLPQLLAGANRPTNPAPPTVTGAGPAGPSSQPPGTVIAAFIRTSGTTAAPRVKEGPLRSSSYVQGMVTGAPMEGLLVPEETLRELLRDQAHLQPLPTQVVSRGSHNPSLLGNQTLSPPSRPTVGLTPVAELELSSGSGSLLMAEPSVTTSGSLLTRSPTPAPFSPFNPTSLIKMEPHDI
# Outline: as §1
# ELK4 = molecular target: T9, ELK4 (Homo sapiens, UniProt P28324-2 1-405); conditions: protein: recombinant; tags: N-terminal GST; dsDNA, one strand shown
# T9 sequence: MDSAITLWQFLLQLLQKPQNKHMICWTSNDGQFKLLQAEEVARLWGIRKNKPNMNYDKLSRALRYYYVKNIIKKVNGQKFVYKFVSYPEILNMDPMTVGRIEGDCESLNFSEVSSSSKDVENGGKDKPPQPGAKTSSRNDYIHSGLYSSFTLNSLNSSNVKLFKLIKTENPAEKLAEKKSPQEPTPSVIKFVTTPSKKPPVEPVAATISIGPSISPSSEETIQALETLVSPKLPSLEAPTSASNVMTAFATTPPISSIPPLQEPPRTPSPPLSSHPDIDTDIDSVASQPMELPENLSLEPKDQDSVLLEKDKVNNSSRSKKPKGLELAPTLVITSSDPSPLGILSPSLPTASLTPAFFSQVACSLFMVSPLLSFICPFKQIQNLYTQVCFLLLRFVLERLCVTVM
# Outline: as §1
# ETV2 = molecular target: T10, ETV2 (Homo sapiens, UniProt O00321 1-342); conditions: protein: recombinant; tags: N-terminal GST; dsDNA, one strand shown
# T10 sequence: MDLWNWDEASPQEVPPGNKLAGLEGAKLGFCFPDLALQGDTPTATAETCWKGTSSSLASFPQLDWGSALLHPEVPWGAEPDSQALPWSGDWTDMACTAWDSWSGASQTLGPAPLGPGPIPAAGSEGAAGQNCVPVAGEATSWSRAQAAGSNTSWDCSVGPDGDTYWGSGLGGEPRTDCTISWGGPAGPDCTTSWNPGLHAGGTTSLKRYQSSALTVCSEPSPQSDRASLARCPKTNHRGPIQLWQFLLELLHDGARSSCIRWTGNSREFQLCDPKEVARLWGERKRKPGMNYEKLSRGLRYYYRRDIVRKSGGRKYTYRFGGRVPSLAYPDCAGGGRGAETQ
# Outline: as §1
# ELF3 = molecular target: T11, ELF3 (Homo sapiens, UniProt P78545 1-371); conditions: protein: recombinant; tags: N-terminal GST; dsDNA, one strand shown
# T11 sequence: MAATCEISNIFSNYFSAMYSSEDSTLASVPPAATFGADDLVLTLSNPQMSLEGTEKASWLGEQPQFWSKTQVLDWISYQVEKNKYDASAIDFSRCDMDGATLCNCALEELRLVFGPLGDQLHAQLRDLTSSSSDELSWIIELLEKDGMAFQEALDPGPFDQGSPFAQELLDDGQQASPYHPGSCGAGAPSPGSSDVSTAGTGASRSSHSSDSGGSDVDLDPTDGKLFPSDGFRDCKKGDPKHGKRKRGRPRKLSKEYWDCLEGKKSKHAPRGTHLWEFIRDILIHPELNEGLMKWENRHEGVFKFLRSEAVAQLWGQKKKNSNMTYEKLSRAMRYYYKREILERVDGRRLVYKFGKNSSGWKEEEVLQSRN
# Outline: as §1
# CRX = CRX (Homo sapiens, UniProt O43186 1-299); conditions: protein: recombinant; tags: N-terminal GST; dsDNA, one strand shown
# CRX, sequence (O43186 whole entry): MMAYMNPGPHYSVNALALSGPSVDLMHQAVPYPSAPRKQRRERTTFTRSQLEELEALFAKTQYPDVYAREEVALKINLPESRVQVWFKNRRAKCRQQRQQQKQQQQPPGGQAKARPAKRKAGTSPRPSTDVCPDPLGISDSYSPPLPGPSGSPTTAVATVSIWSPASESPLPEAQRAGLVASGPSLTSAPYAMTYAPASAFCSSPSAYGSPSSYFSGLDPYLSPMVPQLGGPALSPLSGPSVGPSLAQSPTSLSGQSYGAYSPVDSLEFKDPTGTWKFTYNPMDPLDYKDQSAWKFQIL
# Outline: as §1
# ETV1 = ETV1 (Homo sapiens, UniProt P50549 1-477); conditions: protein: recombinant; tags: N-terminal GST; dsDNA, one strand shown
# ETV1, sequence (P50549 whole entry): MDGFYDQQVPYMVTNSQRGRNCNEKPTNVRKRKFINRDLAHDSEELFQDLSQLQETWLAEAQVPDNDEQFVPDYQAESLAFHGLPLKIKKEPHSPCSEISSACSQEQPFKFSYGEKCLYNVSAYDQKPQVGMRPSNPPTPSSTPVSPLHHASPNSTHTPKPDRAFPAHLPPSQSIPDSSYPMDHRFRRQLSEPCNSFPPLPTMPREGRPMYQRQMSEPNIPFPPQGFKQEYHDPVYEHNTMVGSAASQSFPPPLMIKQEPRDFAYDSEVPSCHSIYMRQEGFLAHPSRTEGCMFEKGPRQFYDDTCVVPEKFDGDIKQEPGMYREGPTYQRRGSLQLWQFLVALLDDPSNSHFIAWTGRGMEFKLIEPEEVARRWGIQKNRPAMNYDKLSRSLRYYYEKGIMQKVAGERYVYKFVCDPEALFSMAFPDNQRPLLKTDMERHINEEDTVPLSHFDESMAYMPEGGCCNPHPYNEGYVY
# Outline: as §1
sequence,measurement,setting,value
GATGTT,binding signal,FLI1,"1.28 fold enrichment (6-mer frequency, TF over GST control)"
same,binding signal,ELK1,"1.34 fold enrichment (6-mer frequency, TF over GST control)"
same,binding signal,GABPA,"1.27 fold enrichment (6-mer frequency, TF over GST control)"
same,binding signal,ERG,"1.28 fold enrichment (6-mer frequency, TF over GST control)"
same,binding signal,ELF1,"1.25 fold enrichment (6-mer frequency, TF over GST control)"
same,binding signal,EHF,"1.32 fold enrichment (6-mer frequency, TF over GST control)"
same,binding signal,SPI1,"1.25 fold enrichment (6-mer frequency, TF over GST control)"
same,binding signal,SPIB,"1.2 fold enrichment (6-mer frequency, TF over GST control)"
same,binding signal,ELK3,"1.22 fold enrichment (6-mer frequency, TF over GST control)"
same,binding signal,FEV,"1.22 fold enrichment (6-mer frequency, TF over GST control)"
same,binding signal,ETV5,"1.31 fold enrichment (6-mer frequency, TF over GST control)"
same,binding signal,HSF1,"1.18 fold enrichment (6-mer frequency, TF over GST control)"
same,binding signal,SPIC,"1.39 fold enrichment (6-mer frequency, TF over GST control)"
same,binding signal,ELF4,"1.22 fold enrichment (6-mer frequency, TF over GST control)"
same,binding signal,ELK4,"1.16 fold enrichment (6-mer frequency, TF over GST control)"
same,binding signal,ETV2,"1.21 fold enrichment (6-mer frequency, TF over GST control)"
same,binding signal,ELF3,"1.22 fold enrichment (6-mer frequency, TF over GST control)"
same,binding signal,CRX,"1.08 fold enrichment (6-mer frequency, TF over GST control)"
same,binding signal,ETV1,"1.25 fold enrichment (6-mer frequency, TF over GST control)"
